Measurements published in the supplement of paper PMC9694430.
Where “and” joins values, the source holds several entries; their conditions need not be identical. Identical values can stand only once.

The molecules below were run on LOC_OS01G10900-cb004 (assay: thermal shift delta Tm vs DMSO control; higher = stronger stabilization (binding)). Settings: 12.5 µM; protein concentration 2 µM.
Outline: (§1)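 Purified, E. coli-expressed rice kinase domain constructs were tested by differential scanning fluorimetry in 96-well plates: 19.5 μl of 2 μM kinase in 100 mM potassium phosphate pH 7.5, 150 mM NaCl, 10% glycerol, 5 × SYPRO Orange, plus compound in DMSO. Fluorescence was read from 25°C to 95°C at 0.05°C/s. Melting temperatures came from Boltzmann fits, and the shift is the triplicate mean relative to protein with DMSO alone.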

Row | SMILES | thermal shift delta Tm
1 | C=CC(=O)Nc1ccc(CN2C(=O)N(c3cc(OC)cc(OC)c3)Cc3cnc(Nc4ccc(N5CCN(C)CC5)cc4)nc32)cc1 | 4.79 °C
2 | c1ccc(-c2[nH]ncc2-c2ccnc3ccccc23)nc1 | 0.58 °C
3 | COc1ccc(Cl)c(Nc2nc3ccccc3nc2NS(=O)(=O)c2cccc(NC(=O)C(C)(C)N)c2)c1 [Pilaralisib (XL147)] | 0.29 °C
4 | CN1CCN(CCOc2cc(OC3CCOCC3)c3c(Nc4c(Cl)ccc5c4OCO5)ncnc3c2)CC1 [Saracatinib (AZD0530)] | 0.58 °C
5 | COc1cc2nccc(Oc3ccc(NC(=O)C4(C(=O)Nc5ccc(F)cc5)CC4)cc3)c2cc1OC [Cabozantinib malate (XL184)] | 0.03 °C
6 | Cc1cc(C)c(/C=C2\C(=O)Nc3ccccc32)[nH]1 [Semaxanib (SU5416)] | 0.7 °C
7 | NC(=O)c1ncn([C@@H]2O[C@H](CO)[C@@H](O)[C@H]2O)c1N [AICAR (Acadesine)] | 0.56 °C
8 | CN(c1ncccc1CNc1nc(Nc2ccc3c(c2)CC(=O)N3)ncc1C(F)(F)F)S(C)(=O)=O | 1.71 °C and 2.09 °C
9 | O=c1cc(N2CCOCC2)oc2c1ccc1ccccc12 | 1.69 °C
10 | CCn1c(-c2nonc2N)nc2cnc(Oc3cccc(NC(=O)c4ccc(OCCN5CCOCC5)cc4)c3)cc21 | 1.47 °C
11 | OC1CCC(Oc2cccc3cnc(Nc4ccc5nc[nH]c5c4)nc23)CC1 (configuration not stated) | 1.42 °C

Each molecule was assayed on LOC_OS01G13800-cb001 in the same assay as above. Settings: 12.5 µM; protein concentration 2 µM.
Outline: as §1

Row | SMILES | thermal shift delta Tm [°C]
12 | COc1cc(N2CCN(C)CC2)ccc1Nc1nccc(-c2cn(C)c3cnccc23)n1 | 0.56
13 | CN1CCN(c2nc(C3=C(c4c[nH]c5ccccc45)C(=O)NC3=O)c3ccccc3n2)CC1 [Sotrastaurin] | 0.15
14 | CCN(CC)CCCC(C)Nc1nc(C)cc(Nc2ccc3nc(C)cc(N)c3c2)n1 (configuration not stated) | -0.26
15 | CN(C)C[C@@H]1CCn2cc(c3ccccc32)C2=C(C(=O)NC2=O)c2cn(c3ccccc23)CCO1 | 1.16
16 | CCn1c2ccccc2c2cc(Nc3ccnc(NCCCN4CCOCC4)n3)ccc21 | -0.29
17 | O=C1NCCc2[nH]c(-c3ccncc3)cc21 | 0.78
18 | Oc1cc(O)cc(/C=C/c2ccc(O)c(O)c2)c1 [Piceatannol] | 1
19 | CC(C)(C#N)c1ccc(N2C(=O)OCc3cnc4ccc(-c5cnc6ccccc6c5)cc4c32)cc1 | 0.42
20 | N#CCNC(=O)c1ccc(-c2ccnc(Nc3ccc(N4CCOCC4)cc3)n2)cc1 [Momelotinib (CYT387)] | 0.1
21 | Cc1cc(C(=O)Nc2nc3cccc(Cl)c3n2[C@@H]2CCCCN(C(=O)/C=C/CN(C)C)C2)ccn1 [Nazartinib (EGF816, NVS-816)] | 0.82
22 | COc1cc(OC)cc(N(CCNC(C)C)c2ccc3ncc(-c4cnn(C)c4)nc3c2)c1 | 0.03
23 | O=C1c2ccc(Nc3ccc(F)cc3F)cc2CCc2ccc(OC[C@H](O)CO)cc21 [Skepinone-L] | -0.71
24 | O=C1CCc2c(Oc3ccc4c(c3)[C@@H]3[C@H](O4)[C@H]3c3nc4cc(C(F)(F)F)ccc4[nH]3)ccnc2N1 [Lifirafenib (BGB-283)] | 1.54
25 | N#C/C(=C(/N)Sc1ccc(N)cc1)c1ccccc1C(F)(F)F | 0.3
26 | COc1ccc(CC(=O)Nc2nc3c(s2)CCc2ccccc2-3)cc1OC | 0.28
27 | CCn1c(-c2nonc2N)nc2c(C#CC(C)(C)O)ncc(OC[C@H]3CCCNC3)c21 | 0.37
28 | Cn1cc(-c2ccc3nnc(Sc4ccc5ncccc5c4)n3n2)cn1 | -0.11
29 | CCc1nc(C(N)=O)c(Nc2ccc(N3CCC(N4CCN(C)CC4)CC3)c(OC)c2)nc1NC1CCOCC1 [Gilteritinib (ASP2215)] | 0.93
30 | CC(C)(CCCCCC(O)CCCCCC(C)(C)C(=O)O)C(=O)O | 0.41
31 | CCN1CCN(Cc2ccc(Nc3ncc(F)c(-c4cc(F)c5nc(C)n(C(C)C)c5c4)n3)nc2)CC1 | -0.66
32 | Cc1cnc(NC(=O)Nc2cc(Br)c(C)cc2OC[C@@H]2CNCCO2)cn1 | -0.12
33 | CCn1c(=O)c(-c2ccc(Cl)cc2Cl)cc2cnc(Nc3ccc(N4CCNCC4)c(F)c3)nc21 | 0.11
34 | C=CC(=O)Nc1cccc(Oc2nc(Nc3ccc(N4CCN(C)CC4)cc3OC)ncc2Cl)c1 | 0.58
35 | CCS(=O)(=O)Nc1ccc2c(c1)/C(=C(/Nc1ccc(CN3CCCCC3)cc1)c1ccccc1)C(=O)N2 [Hesperadin] | -0.97
36 | COCCOc1cnc2ccn([C@H](C)c3nnc4c(F)cc(-c5cnn(C)c5)cn34)c(=O)c2c1 | -0.27
37 | COc1ccc(-c2cc3c(C)nc(N)nc3n([C@H]3CC[C@H](OCCO)CC3)c2=O)cn1 | 0.31
